Experimental findings from ChEMBL document CHEMBL2218924, “A broad activity screen in support of a chemogenomic map for kinase signalling research and drug discovery” (Biochem J, 2013) are described below.

For assay [1], the target named is Dual specificity mitogen-activated protein kinase kinase 1 (Homo sapiens) (UniProt Q02750). The following applies: at 1 µM.
For assay [2] the target is unchanged. The following applies: at 10 µM.
For assay [3], the target named is Maternal embryonic leucine zipper kinase (Homo sapiens) (UniProt Q14680). The following applies: at 1 µM.
Sequence of Maternal embryonic leucine zipper kinase (Homo sapiens) (Q14680 whole entry, looked up): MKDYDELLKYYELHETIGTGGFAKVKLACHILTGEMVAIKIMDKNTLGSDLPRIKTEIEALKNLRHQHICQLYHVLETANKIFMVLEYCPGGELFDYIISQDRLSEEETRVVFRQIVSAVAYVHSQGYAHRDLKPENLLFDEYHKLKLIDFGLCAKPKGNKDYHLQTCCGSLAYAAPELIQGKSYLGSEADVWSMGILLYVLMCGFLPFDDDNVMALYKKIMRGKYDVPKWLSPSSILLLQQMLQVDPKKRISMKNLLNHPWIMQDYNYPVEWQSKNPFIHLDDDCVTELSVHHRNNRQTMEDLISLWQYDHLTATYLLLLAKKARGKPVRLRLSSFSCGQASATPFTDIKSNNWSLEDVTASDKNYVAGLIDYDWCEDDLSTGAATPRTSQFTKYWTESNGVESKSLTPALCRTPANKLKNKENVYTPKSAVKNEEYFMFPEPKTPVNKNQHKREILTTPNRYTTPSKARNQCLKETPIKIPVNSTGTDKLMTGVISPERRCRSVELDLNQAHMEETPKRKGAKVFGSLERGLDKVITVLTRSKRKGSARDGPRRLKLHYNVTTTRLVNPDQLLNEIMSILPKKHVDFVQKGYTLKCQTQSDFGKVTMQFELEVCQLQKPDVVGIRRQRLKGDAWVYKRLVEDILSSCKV
Assay [4] has the same target. The following applies: at 10 µM.
Assay [5] concerns the target Misshapen-like kinase 1 (Homo sapiens) (UniProt Q8N4C8). The following applies: at 1 µM.
The target is the same in assay [6]. The following applies: at 10 µM.
Assay [7] has as its target T1, Dual specificity mitogen-activated protein kinase kinase 6 (Homo sapiens) (UniProt P52564).
T1 sequence (whole entry): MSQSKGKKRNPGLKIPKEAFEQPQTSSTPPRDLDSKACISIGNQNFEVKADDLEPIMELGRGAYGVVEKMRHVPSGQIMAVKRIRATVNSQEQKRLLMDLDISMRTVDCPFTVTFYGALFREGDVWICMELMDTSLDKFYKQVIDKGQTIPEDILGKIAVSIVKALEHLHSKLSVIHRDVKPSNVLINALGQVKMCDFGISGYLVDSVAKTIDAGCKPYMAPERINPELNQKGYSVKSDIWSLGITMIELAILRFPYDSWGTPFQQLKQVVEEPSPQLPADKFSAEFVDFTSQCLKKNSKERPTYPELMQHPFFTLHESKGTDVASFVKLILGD
The following applies: at 1 µM.

The target of assay [8] is T1, Dual specificity mitogen-activated protein kinase kinase 6 (Homo sapiens). The following applies: at 10 µM.
Assay [9] has as its target T2, Dual specificity mitogen-activated protein kinase kinase 7 (Homo sapiens) (UniProt O14733).
T2 sequence (whole entry): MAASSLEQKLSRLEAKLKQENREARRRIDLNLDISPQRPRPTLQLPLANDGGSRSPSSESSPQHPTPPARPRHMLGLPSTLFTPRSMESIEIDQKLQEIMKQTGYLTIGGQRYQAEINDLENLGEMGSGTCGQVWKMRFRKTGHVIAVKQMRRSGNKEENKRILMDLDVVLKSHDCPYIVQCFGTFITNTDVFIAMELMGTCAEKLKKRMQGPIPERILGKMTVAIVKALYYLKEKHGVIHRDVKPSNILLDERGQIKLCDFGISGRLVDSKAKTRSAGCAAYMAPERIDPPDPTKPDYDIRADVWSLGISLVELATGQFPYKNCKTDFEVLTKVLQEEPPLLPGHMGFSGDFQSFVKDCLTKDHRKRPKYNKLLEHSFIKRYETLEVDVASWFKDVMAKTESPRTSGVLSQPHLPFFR
The following applies: at 1 µM.

Assay [10] deals with T2, Dual specificity mitogen-activated protein kinase kinase 7 (Homo sapiens). The following applies: at 10 µM.
Assay [11] has as its target Myosin light chain kinase, smooth muscle (Homo sapiens) (UniProt Q15746). The following applies: at 1 µM.
Assay [12] has the same target. The following applies: at 10 µM.
For assay [13], the target named is Mitogen-activated protein kinase kinase kinase 9 (Homo sapiens) (UniProt P80192). The following applies: at 1 µM.
In assay [14] the target is Serine/threonine-protein kinase MRCK alpha (Homo sapiens) (UniProt Q5VT25). The following applies: at 1 µM.
Assay [15] shares this target. The following applies: at 10 µM.
The target of assay [16] is Serine/threonine-protein kinase MRCK beta (Homo sapiens) (UniProt Q9Y5S2). The following applies: at 1 µM.
The target is the same in assay [17]. The following applies: at 10 µM.
Assay [18] deals with Ribosomal protein S6 kinase alpha-5 (Homo sapiens) (UniProt O75582). The following applies: at 1 µM.
Sequence of Ribosomal protein S6 kinase alpha-5 (Homo sapiens) (O75582 whole entry, looked up): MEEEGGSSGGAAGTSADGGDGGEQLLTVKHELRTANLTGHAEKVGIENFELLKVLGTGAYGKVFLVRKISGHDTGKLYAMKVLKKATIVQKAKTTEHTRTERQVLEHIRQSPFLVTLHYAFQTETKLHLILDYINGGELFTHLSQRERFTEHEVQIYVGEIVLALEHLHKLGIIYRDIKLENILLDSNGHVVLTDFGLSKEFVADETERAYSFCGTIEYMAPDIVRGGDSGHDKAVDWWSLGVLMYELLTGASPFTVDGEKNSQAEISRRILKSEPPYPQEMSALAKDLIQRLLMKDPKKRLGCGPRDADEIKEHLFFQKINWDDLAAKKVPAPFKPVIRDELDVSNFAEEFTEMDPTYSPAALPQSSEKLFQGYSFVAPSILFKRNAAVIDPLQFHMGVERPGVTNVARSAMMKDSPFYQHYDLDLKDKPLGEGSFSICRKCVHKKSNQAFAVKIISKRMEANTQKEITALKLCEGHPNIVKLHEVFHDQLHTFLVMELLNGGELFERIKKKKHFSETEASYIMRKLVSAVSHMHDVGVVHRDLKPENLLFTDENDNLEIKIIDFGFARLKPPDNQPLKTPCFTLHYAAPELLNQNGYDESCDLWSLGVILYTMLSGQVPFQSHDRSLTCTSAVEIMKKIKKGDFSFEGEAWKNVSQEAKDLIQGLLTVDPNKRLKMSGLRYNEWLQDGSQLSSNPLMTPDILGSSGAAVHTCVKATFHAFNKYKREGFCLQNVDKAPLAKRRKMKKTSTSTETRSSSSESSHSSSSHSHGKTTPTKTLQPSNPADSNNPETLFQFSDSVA
The target is the same in assay [19]. The following applies: at 10 µM.
Assay [20] deals with Mitogen-activated protein kinase kinase kinase 9 (Homo sapiens) (UniProt P80192). The following applies: at 10 µM.

Each structure is given as a SMILES string.

Sequence of Dual specificity mitogen-activated protein kinase kinase 1 (Homo sapiens) (Q02750 whole entry): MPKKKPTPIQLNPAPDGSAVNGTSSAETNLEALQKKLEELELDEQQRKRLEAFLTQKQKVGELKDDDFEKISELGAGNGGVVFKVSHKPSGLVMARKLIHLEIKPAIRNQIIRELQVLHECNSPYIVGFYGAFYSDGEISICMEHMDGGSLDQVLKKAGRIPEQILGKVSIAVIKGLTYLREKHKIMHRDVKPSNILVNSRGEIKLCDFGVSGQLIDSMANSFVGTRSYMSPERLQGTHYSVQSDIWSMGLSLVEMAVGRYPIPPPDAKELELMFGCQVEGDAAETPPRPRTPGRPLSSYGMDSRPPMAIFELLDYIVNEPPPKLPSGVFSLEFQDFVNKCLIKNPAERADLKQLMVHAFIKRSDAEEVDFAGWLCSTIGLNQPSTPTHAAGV
Sequence of Myosin light chain kinase, smooth muscle (Homo sapiens) (Q15746 whole entry): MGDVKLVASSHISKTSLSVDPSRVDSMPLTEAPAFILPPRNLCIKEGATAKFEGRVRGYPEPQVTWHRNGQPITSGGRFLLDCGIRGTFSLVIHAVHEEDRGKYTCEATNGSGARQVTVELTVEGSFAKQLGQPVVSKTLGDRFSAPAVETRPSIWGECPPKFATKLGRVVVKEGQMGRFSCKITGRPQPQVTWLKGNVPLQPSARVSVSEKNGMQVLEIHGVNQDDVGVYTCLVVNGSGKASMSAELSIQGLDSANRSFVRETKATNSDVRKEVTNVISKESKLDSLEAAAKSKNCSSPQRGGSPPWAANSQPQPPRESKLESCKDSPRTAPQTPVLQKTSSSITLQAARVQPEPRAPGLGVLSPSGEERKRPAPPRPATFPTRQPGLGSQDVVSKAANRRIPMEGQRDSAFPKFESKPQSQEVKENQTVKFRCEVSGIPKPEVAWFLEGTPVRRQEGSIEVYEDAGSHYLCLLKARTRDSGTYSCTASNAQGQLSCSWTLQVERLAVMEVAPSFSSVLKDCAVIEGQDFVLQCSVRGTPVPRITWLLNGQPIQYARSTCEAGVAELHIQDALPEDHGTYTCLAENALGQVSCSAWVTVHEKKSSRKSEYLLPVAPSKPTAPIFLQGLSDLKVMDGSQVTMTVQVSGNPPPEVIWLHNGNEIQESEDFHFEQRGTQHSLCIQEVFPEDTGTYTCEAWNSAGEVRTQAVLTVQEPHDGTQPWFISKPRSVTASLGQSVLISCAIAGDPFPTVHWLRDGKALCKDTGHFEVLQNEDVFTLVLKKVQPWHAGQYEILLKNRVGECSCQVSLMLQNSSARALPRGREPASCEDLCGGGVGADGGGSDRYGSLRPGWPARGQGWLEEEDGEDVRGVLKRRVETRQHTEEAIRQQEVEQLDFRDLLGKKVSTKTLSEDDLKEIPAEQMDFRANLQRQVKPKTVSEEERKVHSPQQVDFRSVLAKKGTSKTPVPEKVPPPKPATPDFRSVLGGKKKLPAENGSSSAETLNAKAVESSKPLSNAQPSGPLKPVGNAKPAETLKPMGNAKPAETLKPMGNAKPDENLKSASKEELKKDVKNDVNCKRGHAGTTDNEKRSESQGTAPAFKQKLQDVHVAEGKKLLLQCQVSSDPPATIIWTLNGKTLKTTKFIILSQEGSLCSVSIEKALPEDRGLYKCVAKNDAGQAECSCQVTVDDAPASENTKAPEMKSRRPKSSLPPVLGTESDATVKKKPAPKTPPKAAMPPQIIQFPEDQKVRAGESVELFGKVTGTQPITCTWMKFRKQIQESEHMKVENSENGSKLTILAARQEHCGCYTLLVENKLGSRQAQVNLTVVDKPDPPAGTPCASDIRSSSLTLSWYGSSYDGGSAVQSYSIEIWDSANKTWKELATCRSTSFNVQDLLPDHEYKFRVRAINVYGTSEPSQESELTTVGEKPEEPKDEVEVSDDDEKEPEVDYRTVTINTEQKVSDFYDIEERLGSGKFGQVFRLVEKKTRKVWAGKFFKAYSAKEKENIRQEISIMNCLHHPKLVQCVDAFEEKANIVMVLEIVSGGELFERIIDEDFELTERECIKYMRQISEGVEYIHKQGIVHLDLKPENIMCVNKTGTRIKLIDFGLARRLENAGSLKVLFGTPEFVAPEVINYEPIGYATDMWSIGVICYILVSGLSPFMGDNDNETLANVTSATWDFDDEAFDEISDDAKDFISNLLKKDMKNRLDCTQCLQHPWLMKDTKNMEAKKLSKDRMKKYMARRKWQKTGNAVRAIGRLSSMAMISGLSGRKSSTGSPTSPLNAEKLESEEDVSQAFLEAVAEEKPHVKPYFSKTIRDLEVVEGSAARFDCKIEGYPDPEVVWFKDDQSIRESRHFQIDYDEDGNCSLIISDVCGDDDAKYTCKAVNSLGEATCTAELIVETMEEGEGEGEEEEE
Sequence of Misshapen-like kinase 1 (Homo sapiens) (Q8N4C8 whole entry, looked up): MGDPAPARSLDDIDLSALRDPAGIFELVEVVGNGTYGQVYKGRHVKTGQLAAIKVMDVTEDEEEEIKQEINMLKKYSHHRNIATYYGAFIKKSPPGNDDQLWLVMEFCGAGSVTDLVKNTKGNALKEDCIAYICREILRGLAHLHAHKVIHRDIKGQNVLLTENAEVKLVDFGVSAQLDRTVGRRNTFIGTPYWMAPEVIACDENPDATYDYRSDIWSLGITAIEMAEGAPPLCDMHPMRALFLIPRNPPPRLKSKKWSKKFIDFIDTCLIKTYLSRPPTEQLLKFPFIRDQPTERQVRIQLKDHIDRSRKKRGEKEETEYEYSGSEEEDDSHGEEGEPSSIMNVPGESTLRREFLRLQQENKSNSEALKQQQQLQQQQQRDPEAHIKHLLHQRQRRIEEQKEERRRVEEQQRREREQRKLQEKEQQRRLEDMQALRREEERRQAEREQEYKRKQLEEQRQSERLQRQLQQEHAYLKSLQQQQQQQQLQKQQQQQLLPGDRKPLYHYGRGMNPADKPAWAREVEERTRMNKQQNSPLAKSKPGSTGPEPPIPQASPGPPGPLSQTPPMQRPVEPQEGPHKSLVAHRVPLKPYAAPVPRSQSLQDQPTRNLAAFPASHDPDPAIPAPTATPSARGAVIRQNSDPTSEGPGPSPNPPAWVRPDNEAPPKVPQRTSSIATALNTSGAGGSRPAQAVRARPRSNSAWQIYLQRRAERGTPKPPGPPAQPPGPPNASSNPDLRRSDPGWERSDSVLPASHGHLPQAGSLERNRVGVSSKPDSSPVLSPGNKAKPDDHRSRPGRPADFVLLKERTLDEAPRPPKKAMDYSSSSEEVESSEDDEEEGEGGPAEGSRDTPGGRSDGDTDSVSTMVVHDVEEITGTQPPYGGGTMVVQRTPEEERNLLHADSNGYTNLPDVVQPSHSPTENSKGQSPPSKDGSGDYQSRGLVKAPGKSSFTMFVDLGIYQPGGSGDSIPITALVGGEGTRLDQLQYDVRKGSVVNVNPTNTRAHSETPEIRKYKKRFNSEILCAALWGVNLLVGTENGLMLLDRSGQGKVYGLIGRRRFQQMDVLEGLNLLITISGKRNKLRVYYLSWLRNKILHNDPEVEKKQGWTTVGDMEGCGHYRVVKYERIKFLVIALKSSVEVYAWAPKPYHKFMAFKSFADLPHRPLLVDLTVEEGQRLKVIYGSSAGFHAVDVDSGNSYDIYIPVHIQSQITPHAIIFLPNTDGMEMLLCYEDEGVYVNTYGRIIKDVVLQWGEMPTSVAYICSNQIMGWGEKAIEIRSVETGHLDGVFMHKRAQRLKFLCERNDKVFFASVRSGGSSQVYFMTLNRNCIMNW

As for `C[S+]([O-])c1ccc(-c2nc(-c3ccc(F)cc3)c(-c3ccncc3)[nH]2)cc1` (stereo unspecified), the residual activity in assay [1] was 113%; in assay [2] it was 110%; in assay [3], 107%; in [4], 84%; in assay [5], 112%; in assay [6], 63%. Also, the residual activity in assay [7] was determined as 43%; in assay [8] it was 3%; in assay [9] it was 86%; in assay [10] it was 68%; in assay [11], 118%; in [12], 89%. For the same molecule, the residual activity in assay [13] worked out at 101%; in [14] it was 106%; in assay [15] it was 119%; in [16], 113%; in assay [17] it was 110%; in assay [18], 97%. The residual activity in assay [19] turned out to be 98%.

Turning to `c1cc(-c2cnn3cc(-c4ccc(OCCN5CCCCC5)cc4)cnc23)ccn1`, the residual activity was 123% in assay [1]; 117% in assay [2]; 5% in [3]; -1% in [4]; 59% in assay [5]; 13% in [6]. The residual activity was 71% in assay [12]; 78% in assay [13]; 17% in [20]; 121% in assay [14]; 118% in [15]; 106% in assay [16]. The residual activity in [18] is 121%; in assay [19], 60%.

On to `CC(C)[C@H](CO)Nc1nc(Nc2cccc(Cl)c2)c2ncn(C(C)C)c2n1`, for which the residual activity in [3] came out at 66%; in [4] it was 18%; in assay [7], 97%; in assay [8], 64%; in assay [9], 75%; in assay [12] it was 46%. Also, the residual activity in assay [13] was determined as 10%; in assay [20], 1%; in assay [16] it was 98%; in assay [17], 88%.

For `COc1ccc2c(c1)/C(=C/c1cnc[nH]1)C(=O)N2`, the residual activity in assay [1] worked out at 62%; in [2] it was 11%; in assay [3], 24%; in assay [4], 3%; in [5], 68%; in assay [6], 14%. Moreover, the residual activity in assay [9] amounted to 71%; in assay [10] it was 16%; in assay [13], 25%; in assay [20], 4%; in assay [14], 129%; in assay [15], 100%.

`COc1cc2ncnc(Nc3ccc(OCc4ccccc4)cc3)c2cc1OC`: the residual activity in [1] was 115%; in [2] it was 84%; in assay [3] it was 79%; in assay [4] it was 77%; in assay [5] it was 87%; in [6] it was 71%. Also, the residual activity in [7] worked out at 90%; in assay [8] it was 87%; in assay [9] it was 102%; in assay [10] it was 85%; in assay [11], 84%; in [12] it was 90%. Also, the residual activity came to 81% in [13]; 56% in assay [20]; 121% in [14]; 117% in assay [15]; 95% in assay [16]; 95% in [17].

For the molecule `CCn1cnc2c(Nc3cccc(Cl)c3)nc(N[C@@H]3CCCC[C@@H]3N)nc21`, the residual activity in [1] came out at 87%; in assay [2] it was 25%; in [3] it was 59%; in assay [4] it was 18%; in assay [6], 80%; in assay [7] it was 99%. Besides, the residual activity in assay [8] came to 78%; in [9] it was 86%; in assay [10], 91%; in assay [11] it was 94%; in [12], 46%; in [13], 16%. Moreover, the values for the residual activity in assay [20], in [16] and in [17] were 2%, 94% and 78%, respectively.

Take `O=C1c2ccccc2-c2nc3nnnn3nc21`: the residual activity is 67% in assay [3]; 33% in [4]; 105% in assay [5]; 107% in assay [6]; 116% in assay [8]; 66% in [9]. In addition, the residual activity in [10] was found to be 39%; in assay [11], 79%; in assay [12] it was 104%; in assay [13] it was 103%; in [20], 102%; in assay [14], 107%. Moreover, the residual activity in [15] stood at 100%; in [16], 116%; in assay [18], 145%.

Take `COc1cc(OC)c(/C=C2\C(=O)Nc3ccccc32)c(OC)c1`: the residual activity in assay [3] worked out at 104%; in assay [4] it was 77%; in assay [5], 105%; in assay [6], 50%; in [7], 105%; in assay [8] it was 87%. Also, the residual activity in assay [9] came out at 98%; in assay [10], 96%; in assay [11] it was 88%; in assay [12], 77%; in [13], 92%; in [20], 65%. Also, the residual activity in assay [16] amounted to 83%; in assay [17] it was 84%.

Turning to `CN[C@@H]1C[C@H]2O[C@@](C)([C@@H]1OC)n1c3ccccc3c3c4c(c5c6ccccc6n2c5c31)C(=O)NC4`, the residual activity was 0% in assay [11], 1% in assay [12], 0% in assay [13] and 1% in assay [20].
